KCNQ2 inh: inhibitors of rat KCNQ2 potassium channel; O88943; CHO-K1 KCNQ2, FluxOR thallium flux, 20 min; active compounds read low; B-score at 10 µM; 310,000 compounds, 1.1% hits; AID 2156;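 active = fluorescence ratio B-score at most minus 3 library SDs, with starting brightness B-score within 2 library SDs, cut at about -5.5 in these data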
KCNQ2 enhance: potentiators of rat KCNQ2 potassium channel; O88943; CHO-K1 KCNQ2, FluxOR thallium flux fluorescence; active compounds read high; B-score at 10 µM; 310,000 compounds, 0.54% hits; AID 2239;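 active = fluorescence ratio B-score at least 3 SD of library B-scores, with initial fluorescence B-score within 3 of them, cut at about 5.3 in these data; same plate scores as AID 2156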;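 also: B-score of peak minus minimum over baseline fluorescence ratio after K+ and Tl+ stimulus; positive B-score means potentiation of KCNQ2 with more thallium influx and brighter signal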
Numbers stand for hits; n = inactive; x = no result given. A selection: hits, their analogues and other compounds. The true share with any hit is near 1.6%.

SMILES	KCNQ2 inh	KCNQ2 enhance
O=C(Nc1ccccc1C(=O)O)c1ccc(NC(=O)C2CCCCC2)cc1	n	n
CCOC(=O)N1CCc2c(sc3c2c(=O)n(Cc2ccccc2)c(=O)n3CC(=O)NCC2CCCO2)C1 (stereo not given)	n	n
COc1ccc(S(=O)(=O)Nc2cccc(F)c2C)cc1C(=O)N1CCOCC1	n	x
N#CC1=C(N)NC(SCC(=O)c2ccc(Br)cc2)=C(C#N)C12CCCCC2	-6.6	n
CCC1COCCS(=O)(=O)N1Cc1ccc(C)cc1 (stereo not given)	n	n
CC(NC(=O)c1cccs1)c1ccc(Cl)cc1 (stereo not given)	n	x
O=C(c1ccc([N+](=O)[O-])cc1)N1CCN(c2cccc3[nH]ccc23)CC1	n	x
COC(=O)C(CC(=O)c1ccc(Br)cc1)n1nc(C)cc1C (stereo not given)	n	n
O=C(CSc1nnc(Cc2cccs2)n1Cc1ccco1)Nc1ccc(Br)cc1	-6.69	n
COc1ccc(OCC(O)CN2CCc3ccccc3C2)cc1 (stereo not given)	n	n
Cc1ncc(CN2CCCC(C(=O)Nc3ccc(-c4cccc(F)c4)cc3)C2)n1C (stereo not given)	-5.7	n
Nc1c2c(nc3ccc(Br)cc13)N(C1CCCCC1)CC2	-5.8	n
C=C1CCN([C@@H](Cc2ccccc2)C(=O)NCc2ccc(Cl)cc2)S(=O)(=O)c2ccccc21	-6	n
O=C(Nc1ccc(N2CCOCC2)cc1)C1CC(=O)N(c2ccc(F)cc2)C1 (stereo not given)	n	x
Clc1ccc2oc3c(Cl)ncnc3c2c1	n	x
Cc1ccc(-c2nc3c(c(=O)[nH]c(=O)n3CC(C)C)n2CC(C)C)cc1[N+](=O)[O-]	n	x
COc1ccc(-c2cc(N)n(S(=O)(=O)c3c(F)c(F)c(F)c(F)c3F)n2)cc1OC	-8.75	n
CC(C)c1ccc(NC(=O)[C@H](Cc2c[nH]c3ccccc23)NC(=O)[C@@H]2Cc3ccccc3CN2)cc1	-8.2	n
COC(=O)c1ccc(N2CCN(c3ccccc3)CC2)c(N)c1	n	x
COc1ccc(NC(=O)C2CCCO2)c(OC)c1 (stereo not given)	n	x
COCC(C)NCc1cccc2ccccc12 (stereo not given)	n	n
COc1ccc(CN(C)C(c2ccccc2)c2nnnn2-c2ccccc2C)c(OC)c1C (stereo not given)	-6	n
Cc1ccccc1NC(=O)c1c(C)nn(-c2ccccc2)c1Cl	n	x
CC1CCN(c2nnc(-c3ccccc3)c3ccccc23)CC1	-5.8	n
CSc1cccc(NC(=S)N(Cc2ccccc2)Cc2cccnc2)c1	n	x
SMILES	KCNQ2 inh	KCNQ2 enhance
Cc1ccc2nc3c(c(N)c2c1)CCN3C	n	n
COc1ccc(N2CCN(S(=O)(=O)CCNC(=O)C3CC(=O)N(c4ccccc4)C3)CC2)cc1 (stereo not given)	n	x
COc1ccc2nc(N=Nc3ccc(O)c4ccccc34)sc2c1	n	9.3
CCOC(=O)CCc1c(C)nc2c(c(C)nn2C(C)(C)C)c1C	-7.8	n
O=C(Nc1ccc(F)cc1F)c1sccc1SCc1cccc(C(F)(F)F)c1	-5.9	n
Cc1ccc(-c2c(C#N)c(N)nc3c2CCCCC3)o1	n	n
O=C(Nc1sc2c(c1C(=O)O)CCCCC2)c1ccccc1	n	n
N#Cc1nc(-c2cccc3ccccc23)oc1NCCN1CCCCC1	-7.9	n
O=C1NC(=O)c2cc(Oc3ccc([N+](=O)[O-])cc3)ccc21	n	n
CCn1c2ccccc2c2cc(NC(=O)c3ccccc3[N+](=O)[O-])ccc21	n	n
O=C(Nc1ccc(Cl)cc1Cl)c1ccc(Br)o1	n	n
CC1CCC(NC(=O)CCCn2sc3ccccc3c2=O)CC1 (stereo not given)	n	x
CCn1cnc2c1c(=O)n(Cc1cccc([N+](=O)[O-])c1)c(=O)n2Cc1ccccc1	n	n
c1csc(-c2noc(COc3ccc4c(c3)CCCC4)n2)c1	-6	n
Cc1ncc(N=Nc2ccc(F)cc2)c(-c2ccc(Cl)cc2)n1	n	n
Cn1c(CSCc2ccc(Cl)c(Cl)c2)n[nH]c1=S	n	n
COc1ccc(N2CCN(C3CCCN(S(=O)(=O)c4ccc(C)cc4C)C3)CC2)cc1 (stereo not given)	n	x
COc1cccc(/C=N/NC(=O)CNC(=O)COc2ccccc2)c1O	n	n
Cc1ccc(OCC(O)CNCc2ccccc2)cc1C (stereo not given)	n	x
S=c1[nH]cnc2scc(-c3ccccc3)c12	n	11
O=C(NCc1nnc(SCC(=O)N2CCOCC2)o1)c1ccccc1F	n	n
COc1nc(C)cc(C)c1S(=O)(=O)c1ccc(Cl)cc1	n	n
Cc1ccccc1-n1c(SCC(=O)O)nc2sc3c(c2c1=O)CCCC3	n	x
Cc1nn(CCCC(=O)NC2CCC(C)CC2)c(=O)c2nn(-c3ccccc3)c(C)c12 (stereo not given)	n	x
CC(C)(C)OC(=O)NCCc1nnc(SCC(=O)c2ccc(Cl)cc2)o1	n	x
SMILES	KCNQ2 inh	KCNQ2 enhance
CCOC(=O)CC1C(=O)NCCN1c1nc2ccc(C)cn2c(=O)c1/C=C1\SC(=S)N(C(C)CC)C1=O (stereo not given)	-7.7	n
CC(C)Cn1cc(C(=O)N2CCOCC2)c2c3ccccc3n(C)c2c1=O	n	x
Cc1cc(=O)n2[nH]c(C)c(-c3ccccc3)c2n1	n	x
CN1c2ccccc2C(C)(C)C12C=Nc1c(ccc3ccccc13)O2 (stereo not given)	-5.7	n
CN(C)C(CNC(=O)c1ccc(C(=O)c2ccccc2)cc1)c1ccccc1 (stereo not given)	n	x
CC[C@@H](C)[C@H](CN[C@H](CNC)[C@@H](C)O)NCCc1ccc(OC)cc1	n	n
Cc1ccc(SC(=O)c2c([N+](=O)[O-])c(C)nn2C)cc1	-5.9	n
COc1ccc(CNc2ncc(-c3ccccc3)n2C)c2ccccc12	-5.67	n
Cc1ccc(S(=O)(=O)CCC(=O)OCc2nc(N)nc(Nc3ccccc3C)n2)cc1	n	n
OC(COC(c1ccc(Cl)cc1)c1ccc(Cl)cc1)CN1CCc2ccccc2C1 (stereo not given)	n	x
O=C(c1ccccc1)n1ccc(-c2cccs2)n1	n	8.6
Cc1cccc(C)c1NC(=O)NC1(C(=O)NCc2ccncc2)CCCCC1	n	x
CCN(CC)c1ccc2cc(S(=O)(=O)c3ccc(Cl)cc3)c(=O)oc2c1	-6.2	n
O=C(/C=C/c1ccc(S(=O)(=O)N2CCOCC2)cc1)NCc1ccccc1	n	x
COc1cc2[nH]c(C(=O)NCCc3ccccc3)cc2c(OC)c1OC	n	n
Cc1cc(C(=O)c2ccccc2)c(NC(=O)CCl)s1	n	x
CC(=O)c1sc(-c2ccc(F)cc2F)nc1C	n	n
Cc1cc(NCc2ccccn2)n2ncc(-c3ccc(Cl)cc3)c2n1	n	n
Cc1cc(C)nc(OC(C(=O)O)C(OCc2ccccc2)(c2ccccc2)c2ccccc2)n1 (stereo not given)	n	n
CC1Cc2ccccc2N1C(=S)NC(=O)c1cccc(Br)c1 (stereo not given)	n	28
